An excerpt weighted towards active compounds, which were near 1.2% of everything screened.
RGS16-Gao: RGS16-Galphao interaction regulator (human) | O15492+P09471 | bead-based flow cytometry RGS16-Galphao binding, fluorescence; actives lie on both sides | binding response (% of control), % at 10 µM | 220,000 tested, 0.38% active | AID 1441;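 also: Galphao activated by GDP with aluminum fluoride before binding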
Avidin fluor: avidin bead compound fluorescence profile; Avidin beads, compound fluorescence 488/530 nm, flow cytometry; active compounds read high; fluorescence (KMESF) at 10 µM; 220,000 tested, 0.38% active; AID 1775; in the data active = fluorescence above about 47
RGS4-Gao reg: modulates binding of RGS4 to human Galphao | binding response (% of control), % at 10 µM | Multiplexed bead flow cytometry; actives lie on both sides | AID 1415 | P09471 | 220,000 tested, 0.33% active; in the data active = binding response below about 49% or above about 150%; inactive = in between;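 also: fluorescent Galphao activated with aluminum fluoride binding bead-coupled RGS4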
Target sequence (P09471 whole entry, looked up): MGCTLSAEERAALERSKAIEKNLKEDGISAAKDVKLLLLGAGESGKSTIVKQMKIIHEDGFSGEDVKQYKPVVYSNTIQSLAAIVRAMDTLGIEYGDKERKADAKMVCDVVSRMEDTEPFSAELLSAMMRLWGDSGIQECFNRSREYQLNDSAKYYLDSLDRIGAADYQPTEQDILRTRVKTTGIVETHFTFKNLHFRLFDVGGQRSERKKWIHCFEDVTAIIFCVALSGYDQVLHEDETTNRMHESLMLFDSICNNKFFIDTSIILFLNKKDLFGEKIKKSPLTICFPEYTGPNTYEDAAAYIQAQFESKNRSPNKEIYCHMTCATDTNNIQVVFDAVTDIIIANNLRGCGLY
RGS8-Gao: modulates binding of RGS8 to human Galphao. P09471. multiplexed bead flow cytometry; actives lie on both sides. response (percent of control binding), % at 10 µM. 220,000 tested, 0.34% active. AID 1423; in the data active = response below about 60% or above about 140%; inactive = in between;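 also: Galphao activated as the GDP aluminium fluoride complex binding bead-coupled RGS8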
RGS7-Gao: regulators of human RGS7-Galphao interaction; Multiplexed bead flow cytometry, RGS7-Galphao binding; actives lie on both sides; binding response (% of control), % at 10 µM; P09471; AID 1439; 220,000 tested, 0.35% active; in the data active = binding response below about 49% or above about 150%; inconclusive = no clear call, values can overlap the other calls; inactive = in between;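 also: fluorescent Galphao held in activated GDP-AlF4 state binding bead-coupled RGS7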
GSH bead fluor: GSH bead compound fluorescence profile; AID 1776; 190,000 tested, 0.25% active; fluorescence (KMESF) at 10 µM; GSH beads flow cytometry, compound fluorescence 488/530 nm; active compounds read high; in the data active = fluorescence above about 89;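 also: glutathione beads carrying GST-tagged Bcl family fusion proteins plus one bare bead set; values are compound well signal with DMSO vehicle wells as background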
RGS4-Gao HTS: modulates binding between human RGS4 and Galphao; multiplexed bead flow cytometry, RGS–Galpha-o binding; shares compounds with RGS16-Gao; RGS4–Galpha-o binding response, % at 10 µM; 1,600 tested, 99% active;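 also: fluorescently labeled Galpha-o bound to GDP with aluminium fluoride binding biotinylated RGS beads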
Target sequence (P09471 whole entry, looked up): as above
Target sequence (P49798 whole entry, looked up): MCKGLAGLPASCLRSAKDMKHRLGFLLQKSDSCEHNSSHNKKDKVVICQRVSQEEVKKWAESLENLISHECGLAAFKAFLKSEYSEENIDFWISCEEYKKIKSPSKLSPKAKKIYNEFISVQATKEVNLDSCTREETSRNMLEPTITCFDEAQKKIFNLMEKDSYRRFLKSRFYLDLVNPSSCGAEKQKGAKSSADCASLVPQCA
Biotin-avidin: interferes with biotinylated probe binding to avidin beads. inhibition, % at 10 µM. 1,700 tested, under 10 active. streptavidin beads, fluorescein-biotin binding, flow cytometry. shares compounds with RGS16-Gao;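 active = inhibition above 50%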;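 also: median green fluorescence of gated singlet beads compared with DMSO control wells; 0% = DMSO wells and 100% = complete loss of bead fluorescence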
RGS8-Gao single: RGS8-Galphao interaction regulation, single point confirmation; shares compounds with RGS16-Gao; 1,700 tested, 3% active; binding response (% of control), % at 10 µM; bead-based flow cytometry RGS8-Galphao binding, fluorescence; actives lie on both sides; in the data active = binding response below about 72% or above about 130%; inactive = in between;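 also: Galphao activated as GDP AlF4 complex before binding bead RGS8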
RGS7-Gao confirm: confirmation of regulators of human RGS7-Galphao interaction | shares compounds with RGS16-Gao | bead-based flow cytometry RGS7-Galphao binding; actives lie on both sides | response (percent of control binding), % at 10 µM | 1,700 tested, 7.8% active; in the data active = response below about 75% or above about 130%; inactive = in between;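 also: fluorescent Galphao activated with GDP and aluminum fluoride binding bead-coupled RGS7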
RGS16-Gao single: RGS16-Galphao interaction regulation, single point confirmation. shares compounds with RGS16-Gao. bead-based flow cytometry, RGS16-Galphao binding; actives lie on both sides. response (% of control binding), % at 10 µM. 1,700 tested, 4% active; in the data active = response below about 74% or above about 130%; inactive = in between;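 also: Galphao activated as the GDP aluminium fluoride complex binding bead-coupled RGS16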
RGS4-Gao single: RGS4-Galphao interaction regulation, single point confirmation; shares compounds with RGS16-Gao; RGS4-Galphao binding, multiplexed bead flow cytometry; actives lie on both sides; binding response (% of control), % at 10 µM; 1,700 tested, 4% active; AID 1840; in the data active = binding response below about 74% or above about 130%; inactive = in between
RGS19-Gao single: RGS19-Galphao interaction regulation, single point confirmation; shares compounds with RGS16-Gao; bead-based flow cytometry RGS19-Galphao binding; actives lie on both sides; response (percent of control binding), % at 10 µM; 1,700 tested, 5% active; AID 1841; in the data active = response below about 50% or above about 160%; inactive = in between;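 also: 100% = no compound control and 0% = blank background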
* marks the source's active call; other numbers are inactive results; ? = inconclusive; . = no result given; [ ] = another dose, or the depositor's remark. Unless noted, no rule for the calls is given here.

SMILES	RGS16-Gao	Avidin fluor	RGS4-Gao reg	RGS8-Gao	RGS7-Gao	GSH bead fluor	Biotin-avidin	RGS8-Gao single	RGS7-Gao confirm	RGS16-Gao single	RGS4-Gao single	RGS19-Gao single	others
CN1CCN(c2ccc([N+](=O)[O-])cc2Cl)CC1	97.4	2	78.2	55.4*	48.9*	19	-0.5	104.5	103.0	102.2	100.0	111.4	RGS4-Gao HTS=78.2*
CCC(=NCCN1CCCCC1)c1c(O)n(C)c(=O)n(C)c1=O	114.6	15	106.6	102.8	104.0	33	.	.	.	.	.	.
CC1CN(c2cc([N+](=O)[O-])ccc2Cl)CC(C)N1 (stereo unspecified)	100.1	10	101.9	98.4	100.9	29	.	.	.	.	.	.
CN1CCN(c2cn[nH]c(=O)c2Cl)CC1	98.2	18	97.4	96.6	102.7	11	.	.	.	.	.	.
CC(C)n1cc(C(=O)N(CC(=O)NC2CCCC2)Cc2ccccc2)cn1	106.4	68*	107.2	104.3	126.9	22	.	.	.	.	.	.
COc1ccc(C(=O)C2(C)N(O)C(C)C(c3cccs3)=[N+]2[O-])cc1 (stereo unspecified)	95.8	4	102.2	102.7	96.5	28	.	.	.	.	.	.
O=c1[nH]c(=S)n(Cc2ccc(F)cc2)c(O)c1/C=N/N1CCCCC1	60.5	487*	108.3	99.8	112.3	35	.	.	.	.	.	.
CN1CCN(c2cc([N+](=O)[O-])ccc2Cl)CC1	100.1	10	103.3	103.2	100.8	14	.	.	.	.	.	.
O=C(Cc1ccccc1)OCn1nnc2ccccc2c1=O	49.6	4	102.4	88.5	101.7	126*	.	.	.	.	.	.
COc1cccc(C(=O)C2CCCN(Cc3ccc4nsnc4c3)C2)c1 (stereo unspecified)	89.1	2	72.3	48.3*	25.6*	17	-0.2	108.8	118.5	110.9	107.1	105.6	RGS4-Gao HTS=72.3*
COC(=O)C(O)(c1ccc(NC(=O)NC2CCCCC2)cc1)C(F)(F)F (stereo unspecified)	101.3	83*	174.8*[activator]	101.2	157.2*[activator]	19	1.3	97.2	58.6*	77.9	73.1*	57.5
COc1cc(CC2(CCc3ccncc3)C(=O)N(C)C(=O)N(C)C2=O)cc(OC)c1OC	86.9	4	101.4	57.9*	59.1	12	1.6	97.3	92.1	94.9	93.5	92.4	RGS4-Gao HTS=101.4*
CC(Cc1ccccc1)[n+]1cc(/N=C(\[O-])Nc2ccccc2)on1 (stereo unspecified)	102.8	57*	102.5	102.5	110.2	26	.	.	.	.	.	.
CCC(=NCCOc1ccc(Cl)cc1)c1c(O)n(C)c(=O)n(C)c1=O	174.7	59*	144.1	83.8	131.9	31	.	.	.	.	.	.
CC(Cc1ccccc1)[n+]1cc(/N=C(\N)[O-])on1 (stereo unspecified)	99.6	10	111.6	103.7	109.1	15	.	.	.	.	.	.
NC1=NC(=O)C(c2ccccc2)O1 (stereo unspecified)	98.8	8	99.7	101.9	104.5	69	.	.	.	.	.	.
O=c1[nH]c(O)c(N=Nc2ccc([N+](=O)[O-])cc2)c(=O)[nH]1	105.9	22	97.9	100.9	99.9	26	.	.	.	.	.	.
OC(Cn1c2ccccc2c2ccccc21)C[n+]1cccc2ccccc21 (stereo unspecified)	101.9	78*	122.7	97.4	153.5*[activator]	49	-1.8	102.4	141.1*[activator]	103.1	131.8*[activator]	199.0*[activator]	RGS4-Gao HTS=122.7*
Cc1nc2ccccc2c(=O)n1-c1cccnc1	102.2	8	106.5	102.4	101.0	49	.	.	.	.	.	.
CCC(=NCCc1c[nH]c2ccccc12)c1c(O)n(C)c(=O)n(C)c1=O	99.8	9	101.7	100.5	100.0	39	.	.	.	.	.	.
CCC1(CC)C(=O)N(C)C(=O)NC1=NC	204.1*[activator]	95*	195.9*[activator]	108.0	?	.	-0.2	97.7	98.2	101.9	98.7	88.9
CCN1C(=O)/C(=C/c2ccc(N(CC)CC)cc2OC)C(=O)NC1=S	112.8	15	103.5	104.0	103.7	19	.	.	.	.	.	.
CCn1c(O)c(/C=N/N2CCOCC2)c(=O)n(CC)c1=S	14.1*	7	93.0	75.2	87.6	37	.	.	.	.	.	.	RGS4-Gao HTS=93.0*
COP(=O)(NC(=O)C(Cl)(Cl)Cl)OC	106.6	81*	115.6	107.4	?	.	.	.	.	.	.	.
O=c1c2ccccc2nc(-c2ccco2)n1-c1cccnc1	103.2	8	104.1	104.1	100.2	273*	.	.	.	.	.	.
SMILES	RGS16-Gao	Avidin fluor	RGS4-Gao reg	RGS8-Gao	RGS7-Gao	GSH bead fluor	Biotin-avidin	RGS8-Gao single	RGS7-Gao confirm	RGS16-Gao single	RGS4-Gao single	RGS19-Gao single	others
CC1C(c2cccs2)=[N+]([O-])C(C)(C(=O)c2cccs2)N1O (stereo unspecified)	160.3	4	156.7*[activator]	146.6*[activator]	158.7*[activator]	10	0.3	99.1	93.5	95.5	96.9	77.2
CC1CN(c2ccc([N+](=O)[O-])cc2Cl)CCN1 (stereo unspecified)	1.8*	.	10.6*	9.2*	7.2*	15	-1.6	97.7	90.5	92.0	95.2	80.2
COC(=O)C(O)(c1ccc(NC(=S)NC(=O)c2ccc(Cl)cc2Cl)cc1)C(F)(F)F (stereo unspecified)	99.5	14	102.2	102.7	100.7	9	.	.	.	.	.	.
CC1(C)CC(CCNCc2ccc3c(c2)OCO3)(Cc2ccccc2)CCO1 (stereo unspecified)	100.2	13	92.7	97.4	90.5	16	.	.	.	.	.	.
O=c1[nH]c(=S)n(Cc2ccc(F)cc2)c(O)c1C=NCC1CCCO1 (stereo unspecified)	107.2	16	100.4	105.6	99.0	35	.	.	.	.	.	.
Cc1cc(OC(=O)N(C)C)n(-c2ccccc2)n1	-15.0*	-2	-23.1*	9.2*	?	.	-0.5	100.1	85.2	94.5	92.1	71.7
O=c1c2ccccc2nc(-c2ccco2)n1-c1ccccn1	104.8	7	105.8	101.6	101.2	261*	.	.	.	.	.	.

High-throughput results (PubChem)
